Screening data as filed in PubChem BioAssay.
Anesthetic bind – candidate novel general anesthetic via apoferritin binding; 0.074% of 350,000 active; Potency, µM (highest dose often 77.5 µM), for inactives: top-dose activity change, negative = displacement, most hits filed as inhibitors; P02791; apoferritin/1-aminoanthracene competitive binding, fluorescence; AID 485281; further: potency means the concentration at half of the fitted maximal effect; on the % scale 0 is the no-effect control and ±100 the full control effect; nearly all actives have a fitted effect of over 20% in size
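Probe: 1-aminoanthracene (50% saturated, PBS). Protein: horse-spleen apoferritin, 10 uM. Incubation: 10 min, room temperature. Detection: 380 nm excitation, 535 nm emission. Analysis: normalized response, four-parameter Hill.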
KCNH2 WT inh – blocks the wildtype human KCNH2 potassium channel. activity change, % at 1.84 µM. U2OS, BacMam KCNH2, thallium flux FluxOr; stronger effect = lower value. 0.37% of 340,000 active. Q12809;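 active means maximum activity change below -70%; inconclusive means maximum activity change between -70% and -50%; inactive means maximum activity change above -50%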; further: on the % scale 0 is the no-effect control and ±100 the full control effect
Target sequence (Q12809 whole entry, looked up): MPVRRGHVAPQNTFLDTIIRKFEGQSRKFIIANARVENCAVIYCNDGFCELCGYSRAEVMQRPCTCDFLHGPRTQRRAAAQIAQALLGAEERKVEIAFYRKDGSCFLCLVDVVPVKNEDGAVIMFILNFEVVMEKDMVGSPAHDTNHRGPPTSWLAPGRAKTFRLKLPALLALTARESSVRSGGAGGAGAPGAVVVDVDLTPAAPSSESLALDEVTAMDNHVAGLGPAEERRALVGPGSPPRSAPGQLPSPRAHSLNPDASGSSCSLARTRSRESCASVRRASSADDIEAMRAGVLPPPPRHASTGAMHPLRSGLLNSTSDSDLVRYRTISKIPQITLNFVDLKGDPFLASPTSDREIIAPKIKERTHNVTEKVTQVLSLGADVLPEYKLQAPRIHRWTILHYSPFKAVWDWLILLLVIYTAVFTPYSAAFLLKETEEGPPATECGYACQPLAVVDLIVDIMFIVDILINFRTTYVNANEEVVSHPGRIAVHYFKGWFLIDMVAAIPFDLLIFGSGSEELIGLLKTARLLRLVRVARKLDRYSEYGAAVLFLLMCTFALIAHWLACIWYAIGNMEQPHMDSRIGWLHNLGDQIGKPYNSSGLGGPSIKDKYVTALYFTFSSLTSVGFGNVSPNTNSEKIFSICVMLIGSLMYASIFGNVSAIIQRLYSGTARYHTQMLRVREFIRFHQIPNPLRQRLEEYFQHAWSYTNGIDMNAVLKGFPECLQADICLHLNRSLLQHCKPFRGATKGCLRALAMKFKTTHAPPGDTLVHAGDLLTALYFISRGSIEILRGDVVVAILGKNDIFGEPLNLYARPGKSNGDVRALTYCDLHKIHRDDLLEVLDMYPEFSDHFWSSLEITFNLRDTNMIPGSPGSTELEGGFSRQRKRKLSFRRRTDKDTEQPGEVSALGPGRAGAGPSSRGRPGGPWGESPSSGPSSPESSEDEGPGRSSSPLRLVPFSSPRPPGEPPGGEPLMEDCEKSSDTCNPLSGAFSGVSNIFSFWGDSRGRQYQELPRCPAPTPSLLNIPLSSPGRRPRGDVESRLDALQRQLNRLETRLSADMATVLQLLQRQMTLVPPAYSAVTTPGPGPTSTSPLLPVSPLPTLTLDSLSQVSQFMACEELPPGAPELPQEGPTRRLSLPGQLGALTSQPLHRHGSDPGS
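U2OS cells transduced with wild-type KCNH2 virus are loaded with FluxOr dye for 45 min, and thallium flux is measured in kinetic reads before and after stimulation buffer. Rate constants are normalized to DMSO controls.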
ASM inhibitor – inhibitors of human secretory acid sphingomyelinase; 0.006% of 340,000 active; AID 504937; Potency, µM (doses to about 57.5 µM), for inactives: at the highest dose activity change, negative = inhibition, most hits filed as inhibitors; placental ASM, HMU-PC fluorogenic substrate, 60 min; P17405; further: potency means the concentration at half of the fitted maximal effect
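qHTS format. ASM enzyme prepared from human placenta hydrolyses the fluorogenic substrate HMU-PC0 (9 uM final) over 60 min at 37 °C after a 10 min compound preincubation.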
KCNH2 3.1 inh – inhibitors of human KCNH2 3.1 potassium channel isoform | 0.95% of 340,000 active | U2OS KCNH2 3.1, thallium flux FluxOr; stronger effect = lower value | activity change, % (tested at about 1.8 µM);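 active means maximum activity change below -70%; inconclusive means maximum activity change from -70% to -50%; inactive means maximum activity change above -50%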;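 further: thallium influx rate constant from kinetic fluorescence after stimulation buffer; on the % scale 0 is the no-effect control and ±100 the full control effect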
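Virally transduced U2OS (3.1 isoform, 4 h infection in dark at RT) → overnight 37 C → FluxOr + Red40 in HBSS/HEPES, 45 min → stimulation buffer, 2 min kinetic read → rate constant vs DMSO controls.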
IDH1 R132H inh – human IDH1 R132H inhibition; O75874; IDH1-R132H enzyme, NADPH consumption, diaphorase/resazurin fluorescence; Potency, µM (series often up to 76.6 µM), without a hit: top-dose activity change, negative = inhibition, hits mostly inhibitors; 0.093% of 390,000 active; further: potency means the concentration at half of the fitted maximal effect; on the % scale 0 is the no-effect control and ±100 the full control effect; nearly all actives have a fitted effect of over 65% in size
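IDH1-R132H (0.5 ug/mL dispensed) in pH 7.5 Tris buffer was preincubated 30 min with compound, then given a substrate mix of 0.016 mM NADPH and 2 mM alpha-KG for 80 min at room temperature; remaining NADPH was read by diaphorase/resazurin fluorescence.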
* marks the source's active call; other numbers are inactive results; ? = inconclusive; . = no result shown; [ ] = remark or other dose. Only some compounds are listed: those with a hit (about 1.2% of all), similar ones and a draw of the others. Unless noted, the call rests on the fitted dose curve; in most records, active means well fitted inhibition curve with a large enough effect; inconclusive means small, poorly fitted or top-dose-only effect; inactive means no such curve, though single readings can be large or run the other way.

SMILES | Anesthetic bind | KCNH2 WT inh | ASM inhibitor | KCNH2 3.1 inh | IDH1 R132H inh
COc1cccc(CN2CCN(C(=S)NCc3ccc(Cl)cc3)CC2)c1 | 6% | 15 | -2% | -75* | 8%
O=C(Nc1cccc(F)c1)N1CCC(n2c(=O)[nH]c3ccccc32)CC1 | -19% | -228* | 1% | -193* | 4%
Cc1nc(C)c(C(=O)N2CCCC(C(=O)c3ccc4ccccc4c3)C2)s1 (centres undefined) | -18% | -19 | -3% | 1 | -10%
COC(=O)C1C(=O)CC(C)(O)C(C(=O)OC)C1/C=C/c1ccccc1 (centres undefined) | -6% | 4 | 2% | -13 | 12%
Cc1c(NC(=O)c2ccc(-c3ccc(F)cc3)o2)cccc1-c1nc2ncccc2o1 | 0% | . | . | . | 19%
CCOC(=O)CNC(=O)c1ccc(C)cc1 | -12% | -1 | 13% | 2 | 5%
CCCCCn1c(=N)c(S(=O)(=O)c2ccccc2)cc2c(=O)n3cccc(C)c3nc21 | 5% | . | . | . | -3%
C=C1CCN([C@@H](Cc2ccccc2)C(=O)NCc2ccc(Cl)cc2)S(=O)(=O)c2ccccc21 | . | -15 | -5% | -70* | 3%
O=C(Nc1ccccc1)c1cccc(N2CCCS2(=O)=O)c1 | 30% | . | . | . | -9%
CC(C)(C)OC(=O)N1CCC(c2c(C(=O)NCCN3CCOCC3)cnn2-c2ccc(F)cc2F)CC1 | 6% | . | . | . | 5%
CCOC(=O)c1cn(CC#N)c2cc(F)c(F)cc2c1=O | -2% | -70* | -1% | -4 | 9%
O=C(CCCCn1c(=O)c2ccccc2n(Cc2ccccc2Cl)c1=O)NCCc1ccccc1 | 24% | . | . | . | 14%
O=C(NC(CC(=O)N1CCN(c2ccc([N+](=O)[O-])cc2)CC1)c1ccccc1)c1ccccc1Cl (centres undefined) | -13% | -117* | -10% | -107* | -8%
COC(=O)NC(c1ccc2ccccc2c1)C(C(C)=O)C(=O)OC (centres undefined) | -1%[15.3 µM] | . | . | . | .
Cc1ccccc1NC1=NS(=O)(=O)c2ccccc21 | -23% | -285* | 2% | 1 | -1%
N=C1C(c2ccccc2)=C(O)CN1c1cccc(S(=O)(=O)N2CCCCC2)c1 | -7% | -225* | 2% | 6 | 4%
Cc1cccc(NC(=O)c2ncn3c2C(=O)N(C)CC3)c1 | . | 3 | . | -83* | -3%
CCC(=O)OCC(=O)Nc1cc(C)c(C)cc1[N+](=O)[O-] | -10% | 3 | 0% | -4 | 3%
CCn1cc(C(=O)Nc2ccc(F)c(F)c2)cn1 | -1% | -4 | -2% | -88* | 2%
Cc1ccc2nc(N/N=C\c3ccc([N+](=O)[O-])o3)nc(-c3ccccc3)c2c1 | -16% | -44 | -26% | -97* | -7%
CO[C@@H]1COC(=O)[C@H]2CCCN2C(=O)[C@@H](C)COC(=O)C/C=C\[C@H]1C | 4%[15.3 µM] | . | . | . | .
COc1ccc(NC(=O)CN(C)C(=O)c2cccc(NS(=O)(=O)c3ccc(Br)cc3)c2)cc1 | . | -8 | -9% | -127* | 0%
CCOCCCNC(=O)C(c1ccc(C)cc1)N(Cc1ccc2c(c1)OCO2)C(=O)c1ccc(NC(C)=O)cc1 (centres undefined) | -4% | . | . | . | -1%
CCCCSC(=O)Nc1ccccc1 | 13µM* | -3 | -2% | 2 | 18%
O=C(NCC(c1ccco1)S(=O)(=O)c1cccs1)c1ccc(F)c(F)c1 (centres undefined) | -8% | . | . | . | 5%
SMILES | Anesthetic bind | KCNH2 WT inh | ASM inhibitor | KCNH2 3.1 inh | IDH1 R132H inh
COC(=O)C1=C(C)NC(=O)NC1c1c(O)ccc2ccccc12 (centres undefined) | -20% | 11 | 0% | -2 | -3%
CCCCN(C(=O)Cc1ccc(S(=O)(=O)N2CCOCC2)s1)c1c(N)n(CCCC)c(=O)[nH]c1=O | . | -75* | 23% | -4 | 1%
CCOC(=O)C1(CCCc2ccccc2)CCN(Cc2nccn2CC)CC1 | -12% | -13 | 2% | -93* | 3%
O=C(CCN1CCN(C(c2ccccc2)c2ccccc2)CC1)N/N=C/c1ccc(O)cc1 | -13% | 0 | 2% | -80* | -9%
CC(=O)Nc1ccc(N(C(=O)Cn2nnc3ccccc32)C(C(=O)NCc2ccccc2)c2ccc(C)cc2)cc1 (centres undefined) | -4% | . | . | . | -6%
COc1ccc(N/C=C\C(=O)c2ccc(C)cc2)cc1OC | -12% | -22 | -1% | -141* | 0%
CN1CCN(NC(=O)CC(C)(C)C)CC1 | -7% | -7 | 1% | -15 | 6%
CCOC(=O)c1cccc(NC(=O)Cn2ncc3c(=O)oc4ccccc4c32)c1 | -5% | . | . | . | 2%
CSCC[C@H](N)C(=O)N[C@@H](CCCN=C(N)N)C(=O)N[C@@H](CC(C)C)C(=O)N[C@@H](Cc1ccccc1)C(=O)N[C@H](C(=O)O)C(C)C | -2% | . | . | . | .
O=[N+]([O-])c1cccc(OCCCN2CCC(Cc3ccccc3)CC2)c1 | . | -86* | 0% | -88* | 7%
COc1ccc(CC2(CO)CCN(Cc3ccc(OC(F)(F)F)cc3)CC2)cc1 | -17% | ? | 4% | -81* | -9%
CC(C(=O)Nc1ccc(S(=O)(=O)N2CCCC2)cc1)N1CCc2ccccc2C1 (centres undefined) | . | -7 | 4% | -187* | 0%
COc1ccc(CCN(C)CCCN2CC(c3ccccc3)CC2=O)cc1OC (centres undefined) | -4% | 5 | 4% | -88* | 3%
C=C1CCN(C(CC(C)C)C(=O)NCCCc2ccccc2)S(=O)(=O)c2ccccc21 (centres undefined) | 106% | . | . | . | .
Cc1cc(C(C)(C)CC(C)(C)C)ccc1OCCOCC[N+](C)(C)Cc1ccccc1 | 32µM* | 11 | ? | -9 | -6%
CCOc1ccc(C(=O)Nc2ccc(-c3nc4ccccc4[nH]3)cc2)cc1[N+](=O)[O-] | -9% | -19 | 4% | -71* | 10%
COc1ccc(CCN2CCCC(CN(C)C(=O)c3ccoc3C)C2)cc1 (centres undefined) | -3% | 15 | 3% | . | 6%
COc1ccc(-n2c(=O)c3c4c(sc3n(Cc3ccccc3)c2=O)CCC4)c(OC)c1 | 31% | . | . | . | -8%
Cc1ccc2cc(C(=O)O)c(C)nc2c1 | -8% | 5 | 2% | -88* | 9%
